# Inconclusive results are not listed. Where a call stands in place of a potency, no number is given. Values without a mark were called inactive. The source made the active and inactive calls. Calls come from the whole dose curve; as a rule, active = well fitted curve in the direction sought with a large enough effect; inconclusive = small, poorly fitted or top-dose-only effect, or another doubt; inactive = no such curve, though single readings can be large; an effect the other way counts as inactive or inconclusive.
# Key:
# HEK293T [1] = test: qHTS assay to identify novel small-molecules to repurpose for Merkel cell carcinoma treatment (AID 1296009); details: MCC and control cell lines, CellTiter-Glo viability, 72 h; at 44.8 µM (top of the series) unless noted; note: nearly all actives have a fitted effect of over 60% in size
# Procedure, shortened: (§1)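 Cells were treated for 72 hr at 37 degree celsius with compounds in 8- or 11-point dose response. Viability was read by CellTiter-Glo luminescence, normalized to no-cell (cytotoxicity) and DMSO controls.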
# MCC-13 = test: as above; details: MCC and control cell lines, CellTiter-Glo viability, 72 h; series mostly up to 46 µM
# Procedure, shortened: as §1
# MCC-26 = test: as above; details: MCC and control cell lines, CellTiter-Glo viability, 72 h; series mostly up to 46 µM
# Procedure, shortened: as §1
# MKL-1 = test: as above; details: MCC and control cell lines, CellTiter-Glo viability, 72 h; series mostly up to 46 µM
# Procedure, shortened: as §1
# MKL-2 = test: as above; details: MCC and control cell lines, CellTiter-Glo viability, 72 h; series mostly up to 46 µM
# Procedure, shortened: as §1
# NIH3T3 = test: as above; details: MCC and control cell lines, CellTiter-Glo viability, 72 h; at 44.8 µM (top of the series) unless noted
# Procedure, shortened: as §1
# UISO = test: as above; details: MCC and control cell lines, CellTiter-Glo viability, 72 h; series mostly up to 46 µM
# Procedure, shortened: as §1
# WaGa = test: as above; details: MCC and control cell lines, CellTiter-Glo viability, 72 h; series mostly up to 46 µM
# Procedure, shortened: as §1
# C33A = test: Primary qHTS to identify gynecologic anti-cancer compounds using libraries of approved drugs and bioactive compounds (AID 1345084); details: Gynecologic cancer cell panel viability, ATPlite luminescence, 48 h; series mostly up to 57.5 µM; note: nearly all actives have a fitted effect of over 55% in size
# Procedure, shortened: (§2)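 Five-concentration response, 48 h; readout is ATP-driven luciferase luminescence.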
# CAOV3 = test: as above; details: Gynecologic cancer cell panel viability, ATPlite luminescence, 48 h; series mostly up to 57.5 µM
# Procedure, shortened: as §2
# CASKI = test: as above; details: Gynecologic cancer cell panel viability, ATPlite luminescence, 48 h; series mostly up to 57.5 µM
# Procedure, shortened: as §2
# Es-2 = test: as above; details: Gynecologic cancer cell panel viability, ATPlite luminescence, 48 h; series mostly up to 57.5 µM
# Procedure, shortened: as §2
# HeLa = test: as above; details: Gynecologic cancer cell panel viability, ATPlite luminescence, 48 h; series mostly up to 57.5 µM
# Procedure, shortened: as §2
# Hek293T [2] = test: as above; details: Gynecologic cancer cell panel viability, ATPlite luminescence, 48 h, control line for the selectivity index; series mostly up to 57.5 µM
# Procedure, shortened: as §2
# JEG-3 = test: as above; details: Gynecologic cancer cell panel viability, ATPlite luminescence, 48 h; series mostly up to 57.5 µM
# Procedure, shortened: as §2
# OV90 = test: as above; details: Gynecologic cancer cell panel viability, ATPlite luminescence, 48 h; series mostly up to 57.5 µM
# Procedure, shortened: as §2
# PA-1 = test: as above; details: Gynecologic cancer cell panel viability, ATPlite luminescence, 48 h; series mostly up to 57.5 µM
# Procedure, shortened: as §2
# SKOV3 = test: as above; details: Gynecologic cancer cell panel viability, ATPlite luminescence, 48 h; series mostly up to 57.5 µM
# Procedure, shortened: as §2
# Tov-21-G = test: as above; details: Gynecologic cancer cell panel viability, ATPlite luminescence, 48 h; series mostly up to 57.5 µM
# Procedure, shortened: as §2
# HACAT = test: qHTS assay to identify novel small-molecules to repurpose for Merkel cell carcinoma treatment (AID 1296009); details: MCC and control cell lines, CellTiter-Glo viability, 72 h; at 44.8 µM (top of the series) unless noted; note: nearly all actives have a fitted effect of over 60% in size
# Procedure, shortened: as §1
# Potency is the fitted concentration of half-maximal effect.
Compound,outcome (HEK293T [1]),Potency (MCC-13),Potency (MCC-26),Potency (MKL-1),Potency (MKL-2),outcome (NIH3T3),Potency (UISO),Potency (WaGa),Potency (C33A),Potency (CAOV3),Potency (CASKI),Potency (Es-2),Potency (HeLa),Potency (Hek293T [2]),Potency (JEG-3),Potency (OV90),Potency (PA-1),Potency (SKOV3),Potency (Tov-21-G),outcome (HACAT)
CN1CCN(N)CC1,inactive,inactive,inactive,inactive,inactive,inactive,inactive,inactive,inactive,inactive,inactive,inactive,inactive,inactive,inactive,inactive,inactive,inactive,inactive,–
COc1cc2c(cc1OC)CN(C(=O)[C@H](C)N[C@@H](CCc1ccccc1)C(=O)O)[C@H](C(=O)O)C2,inactive,inactive,inactive,inactive,inactive,–,inactive,inactive,inactive,inactive,inactive,inactive,inactive,inactive,inactive,inactive,inactive,inactive,inactive,–
CCOC(=O)C(=O)CCc1ccccc1,–,–,inactive,inactive,inactive,–,inactive,inactive,inactive,inactive,inactive,inactive,inactive,inactive,inactive,inactive,inactive,inactive,inactive,inactive
CCN1CCCC1CN (stereo not given),inactive,inactive,inactive,inactive,inactive,–,inactive,inactive,inactive,inactive,inactive,inactive,inactive,inactive,inactive,inactive,inactive,inactive,inactive,–
Cc1[nH]cnc1-c1ccc(Cl)cc1,inactive,inactive,inactive,inactive,inactive,inactive,inactive,inactive,inactive,inactive,inactive,inactive,inactive,inactive,inactive,inactive,inactive,inactive,inactive,–
O=C(Nc1ccc(S(=O)(=O)N2CCOCC2)cc1)c1cc(Cl)ccc1NS(=O)(=O)c1ccc(Cl)s1,inactive,inactive,inactive,inactive,inactive,inactive,inactive,inactive,–,–,inactive,inactive,inactive,inactive,inactive,inactive,–,inactive,inactive,–
Cc1ccc(C(=O)C(=O)O)cc1C,inactive,inactive,inactive,inactive,inactive,–,inactive,inactive,inactive,inactive,inactive,inactive,inactive,inactive,inactive,inactive,inactive,inactive,inactive,–
CN(C(=O)C(Cl)Cl)c1ccc(OC(=O)c2ccco2)cc1,–,inactive,–,inactive,inactive,–,inactive,inactive,inactive,inactive,inactive,inactive,inactive,inactive,inactive,inactive,inactive,inactive,inactive,inactive
Cc1cccc(C)c1NC(=O)c1ccc(N)cc1,–,inactive,–,inactive,inactive,inactive,inactive,inactive,inactive,inactive,inactive,inactive,inactive,inactive,inactive,inactive,inactive,inactive,inactive,inactive
Nc1ncnc2nc[nH]c12,–,inactive,–,inactive,inactive,–,inactive,inactive,inactive,–,inactive,inactive,inactive,inactive,inactive,inactive,inactive,–,inactive,inactive
O=C(O)C(=O)Nc1cccc(-c2nn[nH]n2)c1,inactive,inactive,inactive,inactive,inactive,inactive,inactive,inactive,inactive,inactive,inactive,inactive,inactive,inactive,inactive,inactive,inactive,inactive,inactive,–
CCC1=C[C@@H]2CN(C1)Cc1c([nH]c3ccccc13)[C@@](C(=O)OC)(c1cc3c(cc1OC)N(C)[C@H]1[C@@](O)(C(=O)OC)[C@H](OC(C)=O)[C@]4(CC)C=CCN5CC[C@]31[C@@H]54)C2,–,–,–,–,18.8 nM (active),–,11.9 nM (active),–,–,10000 nM (active),–,–,–,–,–,–,–,–,–,inactive
CC(Oc1c(Cl)cccc1Cl)C1=NCCN1 (stereo not given),–,inactive,–,inactive,inactive,–,inactive,inactive,inactive,inactive,inactive,inactive,inactive,inactive,inactive,inactive,inactive,inactive,inactive,inactive
CC(C)N(CCC(=O)c1ccc2ccccc2c1)Cc1ccccc1,–,–,–,–,–,–,–,–,inactive,inactive,inactive,inactive,inactive,inactive,inactive,inactive,inactive,inactive,inactive,inactive; activator
Cc1ccccc1N1CCN(CCc2nnc3n2CCCC3)CC1,inactive,inactive,inactive,inactive,inactive,–,inactive,inactive,inactive,inactive,inactive,inactive,inactive,inactive,inactive,inactive,inactive,inactive,inactive,–

# Source: PubChem BioAssay (NCATS)
